Only some compounds are listed: those with a hit (about 1.1% of all), similar ones and a draw of the others.
OPRM1-OPRD1 ag: OPRM1-OPRD1 heterodimerization agonism | AID 504326 | P35372+P41143 | 340,000 tested, 0.3% active | activation, % at 9.3 µM | cells, luminescence;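 note: 0% = vehicle-treated cells and 100% = reference agonist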
Target sequence (P35372 whole entry, looked up): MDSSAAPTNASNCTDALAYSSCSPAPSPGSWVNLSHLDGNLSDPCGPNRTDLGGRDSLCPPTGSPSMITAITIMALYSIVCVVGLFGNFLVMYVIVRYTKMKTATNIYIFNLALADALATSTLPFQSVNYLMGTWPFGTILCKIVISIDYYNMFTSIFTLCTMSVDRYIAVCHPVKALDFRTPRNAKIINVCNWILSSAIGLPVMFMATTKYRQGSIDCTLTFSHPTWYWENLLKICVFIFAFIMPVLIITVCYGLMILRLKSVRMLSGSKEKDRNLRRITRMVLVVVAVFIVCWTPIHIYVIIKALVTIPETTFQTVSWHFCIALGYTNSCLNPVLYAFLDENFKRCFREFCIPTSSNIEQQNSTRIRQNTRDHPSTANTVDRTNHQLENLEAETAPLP
Target sequence (P41143 whole entry, looked up): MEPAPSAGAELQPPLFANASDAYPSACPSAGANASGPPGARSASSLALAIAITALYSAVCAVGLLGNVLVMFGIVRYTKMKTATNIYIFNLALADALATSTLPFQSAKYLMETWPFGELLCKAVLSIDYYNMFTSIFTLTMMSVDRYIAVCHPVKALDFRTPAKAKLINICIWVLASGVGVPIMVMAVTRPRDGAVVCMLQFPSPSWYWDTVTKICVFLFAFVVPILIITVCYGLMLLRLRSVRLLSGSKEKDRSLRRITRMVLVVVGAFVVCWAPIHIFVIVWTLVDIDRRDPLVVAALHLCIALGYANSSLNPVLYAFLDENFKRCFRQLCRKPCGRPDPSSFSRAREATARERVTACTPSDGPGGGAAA
HTR5A ag: counter-screen for OPRM1-OPRD1 agonists: human HTR5A agonism | P47898 | AID 504692 | activation, % at 9.3 µM | HTR5A agonist assay, luminescence, cell-based | 340,000 tested, 0.61% active; in the data active = activation mostly above about 9.5%, no sharp cut-off; inactive = mostly below about 7.6%;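 note: 0% = cells with vehicle only and 100% = reference agonist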
HTR5A inv ctr: inverse agonist of human HTR5A in OPRM1-OPRD1 counter-screen; inhibition, % at 9.3 µM; 340,000 tested, 0.083% active; AID 504634; HTR5A cell line, luminescence, inverse agonism; in the data active = inhibition mostly above about 23%, no sharp cut-off; inactive = mostly below about 18%;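 note: 0% = cells with DMSO and 100% = no-cell wells with DMSO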
MOR-DOR inv ag: mu-delta opioid heterodimer inverse agonism. AID 504357. P35372+P41143. 340,000 tested, 0.21% active. cell-based MOR-DOR heterodimer luminescence. inhibition, % at 9.3 µM; in the data active = inhibition above about 22%, passing the limit was not always enough;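 note: 0% = cells with DMSO and 100% = wells without cells with DMSO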
OPRM1-D1 ag cf: confirmation of human OPRM1-OPRD1 heterodimerization agonists. shares compounds with OPRM1-OPRD1 ag. cells, MOR-DOR heterodimerization, luminescence complementation. activation, % at 9.3 µM. 830 tested, 45% active. AID 504904;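 note: 0% = vehicle-treated cells and 100% = reference agonist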
HTR5A ag ctr2: counter-screen for OPRM1-OPRD1 agonists: human HTR5A agonism; shares compounds with OPRM1-OPRD1 ag; HTR5A agonist counterscreen, cell luminescence; activation, % at 9.3 µM; 830 tested, 8% active; AID 504905; in the data active = activation above about 17%;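 note: 0% = vehicle-treated cells and 100% = reference agonist response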
* marks the source's active call; other numbers are inactive results; i = inactive; nt = no result given; + = active, no number. Cut-off read from the data, not from the text of the source, unless noted: active = activation above about 18%; inactive = the rest.

SMILES	OPRM1-OPRD1 ag	HTR5A ag	HTR5A inv ctr	MOR-DOR inv ag	OPRM1-D1 ag cf	HTR5A ag ctr2
CC1(O)CCC2C3CCC4=CC(=O)CCC4(C)C34OC4CC21C (configuration not stated)	-4	0	1	20	nt	nt
CC12CCC3C(CCC4(O)CC(O)CCC34C=O)C1(O)CCC2C1=CC(=O)OC1 (configuration not stated)	79*	29*	-113	-405	41*	24*
NC(=O)c1ccc(N)nc1	-1	-2	9	5	nt	nt
COc1ccc(C(CNC(=O)c2ccc3c(c2)CCC3)N(C)C)cc1 (configuration not stated)	400*	2	-7	i	512*	-2
Cc1ccc(N2CCNCC2C)cc1 (configuration not stated)	-2	1	-3	11	nt	nt
O=C1/C(=C/c2ccccc2)C[C@@]2(O)[C@H]3Cc4ccc(O)c5c4[C@@]2(CCN3CC2CC2)C1O5 (some centres not stated)	-3	-1	3	13	nt	nt
COC(=O)C1=C(c2ccc(Cl)c(C(F)(F)F)c2)C[C@@H]2CC[C@H]1N2C	-2	6	16	14	nt	nt
C[C@]12CC3CC(N)(C1)C[C@@](C)(C3)C2	-1	1	-3	6	nt	nt
CC1[C@H]2Cc3ccc(O)cc3[C@]1(C)CCN2C (some centres not stated)	44*	1	-2	-179	42*	1
CC(C)c1onc(C(=O)N2CCC3(CC2)OCCO3)c1[N+](=O)[O-]	0	-1	-6	1	nt	nt
CC(=O)O[C@H]1[C@H]2O[C@]23[C@@H]2CC[C@]4(O)C[C@@H](O)CC[C@]4(C)C2CC[C@]3(C)[C@H]1c1ccc(=O)oc1 (some centres not stated)	75*	33*	-111	-406	301*	2
C[C@]12CCC3C(CC[C@H]4C[C@@H](O)CC[C@]34C)[C@H]1C=CC2=O (some centres not stated)	0	-4	14	0	nt	nt
CC(=O)OC1CC(OC2C(O)CC(OC3C(O)CC(OC4CCC5(C)C(CCC6C5CC(O)C5(C)C(C7=CC(=O)OC7)CCC65O)C4)OC3C)OC2C)OC(C)C1OC1OC(CO)C(O)C(O)C1O (configuration not stated)	69*	26*	-95	-373	14	1
C[C@]12CC[C@H]3[C@@H](CC[C@]4(O)C[C@@H](O)CC[C@]34C=O)[C@@]1(O)CC[C@@H]2C1=CC(=O)OC1	70*	20	-71	-376	0	0
Clc1ccc(COC(Cn2ccnc2)c2ccc(Cl)cc2Cl)cc1 (configuration not stated)	14	9	6	-79	nt	nt
CCOC(=O)C1(CCOc2ccccc2)CCN(Cc2ccc(C)s2)CC1	33*	-1	4	-171	39*	3
CCCCn1c(NC(=O)c2ccc(Br)o2)c(C(=O)OCC)c2nc3ccccc3nc21	-11	-5	12	55*	nt	nt
CCCN1CCc2cccc3c2[C@H]1Cc1ccc(O)c(O)c1-3	19*	4	-14	-101	20*	3
COc1ccc2c(c1)NP(=S)(c1ccccc1)N2C (configuration not stated)	19*	1	-3	-100	4	9
CC(=O)N(C)CC#CCN1CCC(O)CC1	-1	1	-11	6	nt	nt
N=c1c[n+](CC23CC4CC(CC(C4)C2)C3)[n-]o1	24*	4	-4	-109	36*	2
COc1ccc(C(=O)Oc2cccc3cccnc23)cc1S(=O)(=O)N1CCOCC1	-3	0	0	13	nt	nt
CN1CC[C@]23c4c5ccc(O)c4OC2C(O)C=CC3[C@H]1C5 (some centres not stated)	nt	7	-15	nt	nt	-2
CC(NCc1cccc(Cl)c1Cl)C(O)c1ccccc1 (configuration not stated)	-1	8	-20	4	nt	nt
CC(C)=CCN1CC[C@@]2(C)c3cc(O)ccc3C[C@@H]1C2C (some centres not stated)	37*	0	1	-150	-1	-1
SMILES	OPRM1-OPRD1 ag	HTR5A ag	HTR5A inv ctr	MOR-DOR inv ag	OPRM1-D1 ag cf	HTR5A ag ctr2
N[C@@H]1CC[C@@]2(O)[C@H]3Cc4ccc(O)c5c4[C@@]2(CCN3CC2CC2)C1O5 (some centres not stated)	2	-6	13	-10	nt	nt
COc1ccc2c(c1)NP(=S)(Oc1ccccc1)N2 (configuration not stated)	1	9.4*	-33	-4	nt	nt
Cc1cc(-c2ccccc2)cc(C)[n+]1Cc1ccccc1	53*	3	3	-299	0	1
Cc1cccc(OCC(=O)N2CCN(Cc3ccc4c(c3)OCO4)CC2)c1	-3	1	-2	17	nt	nt
Clc1ccc(CSC(Cn2ccnc2)c2ccc(Cl)cc2Cl)cc1 (configuration not stated)	+	8	-21	i	i	0
COc1ccc(P2(=O)Nc3ccccc3N2)cc1	11	0	-4	-57	nt	nt
CC[C@H](OC(C)=O)C(C[C@H](C)N(C)C)(c1ccccc1)c1ccccc1	221*	-2	4	i	2	52*
COC(=O)C1=C(c2cccc(OC)c2OC)C[C@@H]2CC[C@H]1N2C(=O)NCCCOC(C)C	-3	2	-29	15	nt	nt
Cc1ccc(C2SCC(=O)Nc3c2c(=O)[nH]n3C2CCOC(C)(C)C2)cc1 (configuration not stated)	-3	-3	9	12	nt	nt
COC1C(O)C(C)OC(OC2CCC3(C)C(CCC4C3C(O)CC3(C)C(C5=CC(=O)OC5)CCC43O)C2)C1O (configuration not stated)	85*	31*	-120	-374	28*	0
CCCCN=C[C@]12CCC(O)CC1(O)CCC1[C@@H]2CC[C@]2(C)[C@H](C3C=CC(=O)O3)CCC12O (some centres not stated)	71*	31*	-123	-396	36*	27*
CC1OC(OC2C=C3CCC4C(CCC5(C)C(c6ccc(=O)oc6)CCC45O)C3(C)CC2)C(O)C(OC2OC(CO)C(O)C(O)C2O)C1O (configuration not stated)	92*	26*	-99	-401	2	0
CC(C)=CCN1CC[C@@]2(C)c3cc(O)ccc3CC1C2C (some centres not stated)	-4	-7	16	15	nt	nt
CNC(=S)N1CCn2cccc2C1c1cccnc1 (configuration not stated)	-3	10*	-27	14	nt	nt
CCCCn1c(N)c(C(=O)NCCN2CCOCC2)c2nc3ccccc3nc21	-3	0	-1	15	nt	nt
